RAD54 inh = inhibitors of human RAD54 branch migration; RAD54 Holliday junction branch migration, FAM/BHQ fluorescence; AID 602329; inhibition, % at 10.4 µM; actives 0.14% (n = 360,000); Q92698;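 active = mean normalized replicate activity at least 40 and at least half of replicates scoring 40 or more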;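 also: 0% = median of neutral control wells and 100% = median of positive control wells; inhibitors cause a drop in the FAM fluorescence signal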
MIN6 prolif-1 = MIN6 beta-cell proliferation induction; proliferation, % at 10 µM; actives 0.29% (n = 330,000); MIN6 cells proliferation, ATPlite luminescence, 48 h; cells starved in 0.2% serum; 100% = growth in 10% serum;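 active = compounds whose signal lies at least 3.5 SD above the mean of all wells on their plate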;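 also: 0% = DMSO-treated cells in low-serum medium and 100% = 10% serum control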
UBC13 inh = human UBC13 polyubiquitination inhibition. actives 0.47% (n = 330,000). UBC13 polyubiquitin chain formation, TR-FRET. inhibition, % at 20 µM. P61088; in the data active = inhibition above about 45%, passing the limit was not always enough
Target sequence (P61088 whole entry, looked up): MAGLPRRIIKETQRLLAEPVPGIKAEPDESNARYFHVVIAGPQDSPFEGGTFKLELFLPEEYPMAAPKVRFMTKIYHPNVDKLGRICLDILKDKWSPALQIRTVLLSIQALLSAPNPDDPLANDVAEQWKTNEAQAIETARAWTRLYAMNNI
RAD52 anneal inh = inhibitors of human RAD52 DNA annealing; actives 0.46% (n = 360,000); inhibition, % at 18.7 µM; recombinant RAD52 DNA annealing, FRET fluorescence; P43351; AID 651710;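 active = every replicate showing at least 50% inhibition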
PREPL inh = inhibitors of human prolyl oligopeptidase-like enzyme PREPL. Q4J6C6. recombinant PREPL, fluorescence polarization activity-based probe. inhibition, % at 5.96 µM. actives 0.68% (n = 320,000). AID 2751; in the data active = inhibition above about 43%;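 also: 0% = enzyme with DMSO and 100% = wells lacking enzyme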
DNA FID counter = counter-screen for HCV NS3 helicase inhibitors: DNA intercalator displacement; AID 1845; actives 0.17% (n = 290,000); inhibition, % at 7.9 µM; DNA fluorescent intercalator displacement, fluorescence; in the data active = inhibition above about 37%;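 also: 0% = vehicle and 100% = reference compound; higher means more ethidium bromide displaced from hairpin DNA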
MIN6 prolif-2 = MIN6 beta-cell replication induction, confirmed | shares compounds with MIN6 prolif-1 | MIN6 beta-cell proliferation, ATPlite luminescence, 48 h; cells kept in 0.2% serum; scaled between 0.2% and 10% serum | proliferation increase, % at 50 µM | 920 tested, under 10 active;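 active = proliferation increase above 40% at any of the four tested concentrations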
Numbers without * were called inactive; / = no result given; ! = repeats disagree. A selection: hits, their analogues and other compounds. The true share with any hit is near 1.3%.

SMILES	RAD54 inh	MIN6 prolif-1	UBC13 inh	RAD52 anneal inh	PREPL inh	DNA FID counter	others
CC1Oc2cc3c(-c4c(O)cc(O)c5c(O)c6c(cc45)OC(C)C(C)C6=O)c(O)cc(O)c3c(O)c2C(=O)C1C (stereo unspecified)	9	-6	-61	/	85*	9
O=C(Cc1ccccc1)N1CCCCN2[C@@H](CO)[C@H](c3ccc(C#CC4(O)CCCC4)cc3)[C@@H]2C1	4	/	/	-1	/	/
N#Cc1cccc(-c2ccc([C@H]3[C@H]4CN(C(=O)Cc5ccncc5)CCCCN4[C@H]3CO)cc2)c1	-3	/	/	-31	/	/
CCCN1[C@@H]2c3ccc(-c4ccc(F)cc4)c(=O)n3C[C@H]1[C@H](CO)[C@H]2C(=O)OC	3	/	/	57*	/	/
Nc1c(C(=O)NCc2ccco2)c2nc3ccccc3nc2n1CCN1CCCCC1	75*	-4	-26	/	17	9
COc1ccc(NC(=O)C2C3CCC(O3)C2C(=O)O)c(OC)c1 (stereo unspecified)	-4	6.7*	-8	-18	-5	2	MIN6 prolif-2=-3
CCCCn1c(O)c(C(C)=NC(Cc2c[nH]c3ccccc23)C(=O)OC)c(=O)[nH]c1=O (stereo unspecified)	7	0	-6	/	16	-18
CCNc1cc(N2CCN(C)CC2)ccc1[N+](=O)[O-]	14	-3	-81	-9	5	5
C/C=C/c1ccc(C2[C@@H]3CN(C(=O)C4CC4)C[C@H]2N3)cc1 (stereo partly specified)	/	/	/	24	/	/
O=C(Cc1ccccn1)N1CC2(C1)[C@H](c1ccccc1)[C@@H](CO)N2Cc1ccccn1	/	/	/	-156	/	/
COC(=O)[C@@H]1[C@@H](CO)[C@@H]2Cn3c(ccc(-c4ccccc4F)c3=O)[C@H]1N2Cc1ccncc1	18	/	/	107*	/	/
CCCCCSc1cc(OC)c(CCN)cc1OC	5	-4	22	/	21	39*
COc1cccc(CN2CC3(C2)[C@H](c2ccccc2)[C@H](CO)N3C(=O)Cc2ccccc2)c1	/	/	/	0	/	/
OC[C@H]1Nc2ccc(C#Cc3cccnc3)cc2[C@H]2NCC[C@H]21	/	/	/	36	/	/
C/C=C/c1ccc(C2[C@@H]3CN(C(=O)CN(C)C)C[C@H]2N3)cc1 (stereo partly specified)	/	/	/	58*!	/	/
C[C@@H]1CN([C@@H](C)CO)C(=O)c2c(c3ccccc3n2C)-c2ccccc2CO[C@H]1CN(C)C(=O)Oc1ccccc1	/	/	/	-8	/	/
COC(=O)[C@H]1[C@H](CO)[C@H]2Cn3c(ccc(-c4ccccc4F)c3=O)[C@@H]1N2Cc1ccncc1	6	/	/	123*	/	/
CN1CC[C@@]2(C)c3cc(O)ccc3N(C)[C@@H]12	3	/	/	69*!	/	/
COc1ccc(-c2cc(-c3ccccc3)[n+](C)c(-c3ccccc3)c2)cc1	/	-6	10	11	13	7
c1cc(-c2ccc(C3[C@H]4CNC[C@@H]3N4CC3CC3)cc2)ccn1 (stereo partly specified)	/	/	/	14	/	/
Clc1ccc(CO/N=C(\Cn2ccnc2)c2ccc(Cl)cc2Cl)c(Cl)c1	/	-8	51*	/	-14	/
CN1CCN(c2cccc3c2C(=O)c2ccccc2C3=O)CC1	79*	/	/	26	/	60*
CCCCCCn1c(=O)c(C(=O)Nc2ncccc2C)c(O)c2ccccc21	-6	6.6*	38	-12	-10	-16	MIN6 prolif-2=-6
CC(C)N(CCC(C(N)=O)(c1ccccc1)c1ccccn1)C(C)C (stereo unspecified)	2	13*!	11	-4	27	1	MIN6 prolif-2=4
S=C(NCCc1ccccc1)NCCc1cnc[nH]1	10	0	-4	-17	6	3
CN1CCN(c2ccc([N+](=O)[O-])c(N/N=C3\CN4CCC3CC4)c2)CC1	70*	-1	-83	/	10	42*
Cc1ccc(N)c(N)c1	-2	4	-5	-12	-1	/
O=C(Cc1ccccn1)N1CCCCN2[C@H](CO)[C@@H](c3ccc(C#Cc4ccccc4)cc3)[C@@H]2C1	0	/	/	-50	/	/
C/C=C/c1ccc(C2[C@@H]3CN(C(=O)c4cnccn4)C[C@H]2N3)cc1 (stereo partly specified)	/	/	/	18	/	/
